Compounds with a hit are over-represented: about 2.9% of the library has one in this group of screens.
Fam108B inh = counter-screen for RBBP9 inhibitors: inhibitors of mouse Fam108B | inhibition, % at 9.51 µM | recombinant Fam108B, FP-Rh probe fluorescence polarization | hit rate 0.33% among 300,000;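 active = inhibition above the screen mean inhibition plus 3 SD, computed separately per campaign, cut at about 18% in these data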;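 note: inhibitors lower polarization as less probe binds the enzyme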
PAFAH2 inh = PAFAH2 (human) inhibition | hit rate 0.99% among 340,000 | inhibition, % at 3.39 µM | recombinant PAFAH2, FP-rhodamine activity probe, fluorescence polarization;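 active = inhibition above the mean over all tested compounds plus 3 SD, cut at about 30% in these data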;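 note: inhibitors block probe labeling of enzyme so polarization drops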
pPAFAH FP inh = inhibitors of human plasma PAF acetylhydrolase (pPAFAH); AID 463082; Q13093; hit rate 1.5% among 330,000; inhibition, % at 3.39 µM; recombinant pPAFAH, FP-rhodamine probe fluorescence polarization;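 active = inhibition above the mean inhibition across the screen plus 3 SD, cut at about 25% in these data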;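 note: inhibitors block binding of the rhodamine activity-based probe so polarization drops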
Target sequence (Q13093 whole entry, looked up): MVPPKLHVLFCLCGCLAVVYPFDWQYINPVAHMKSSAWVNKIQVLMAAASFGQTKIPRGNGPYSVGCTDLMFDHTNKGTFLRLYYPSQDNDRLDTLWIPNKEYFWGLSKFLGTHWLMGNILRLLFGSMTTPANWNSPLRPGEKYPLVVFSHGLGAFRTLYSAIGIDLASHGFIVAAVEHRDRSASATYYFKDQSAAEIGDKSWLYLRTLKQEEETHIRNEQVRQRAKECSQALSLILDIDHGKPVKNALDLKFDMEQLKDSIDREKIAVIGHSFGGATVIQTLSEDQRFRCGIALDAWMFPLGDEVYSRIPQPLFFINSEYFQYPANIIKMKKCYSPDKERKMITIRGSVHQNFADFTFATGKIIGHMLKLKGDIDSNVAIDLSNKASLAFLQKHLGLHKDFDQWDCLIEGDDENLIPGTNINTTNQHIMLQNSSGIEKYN
PAFAH1B3 inh = inhibitors of human PAFAH1B3; inhibition, % at 3.39 µM; Q15102; recombinant PAFAH1B3, FP-rhodamine probe, fluorescence polarization; hit rate 0.28% among 340,000; AID 492972;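 active = inhibition above the screen-wide average of all tested compounds plus 3 SD, cut at about 25% in these data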
Target sequence (Q15102 whole entry, looked up): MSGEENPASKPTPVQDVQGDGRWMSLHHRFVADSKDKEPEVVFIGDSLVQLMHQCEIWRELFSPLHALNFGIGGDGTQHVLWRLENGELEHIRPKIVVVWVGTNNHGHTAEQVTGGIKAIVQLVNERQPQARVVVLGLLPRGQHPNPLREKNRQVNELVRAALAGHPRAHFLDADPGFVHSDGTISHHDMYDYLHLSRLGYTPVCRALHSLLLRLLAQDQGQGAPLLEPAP
PME-1 inh = PME-1 (human) inhibition; recombinant PME-1, FP-Rh probe fluorescence polarization; inhibition, % at 5.9 µM; hit rate 0.53% among 320,000; AID 2130;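 active = inhibition above the campaign mean of all compounds plus 3 SD, cut at about 26% in these data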;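 note: competitive labeling of PME-1 active site by serine hydrolase directed probe; inhibitors block probe labeling so polarization falls and inhibition rises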
PAFAH1B2 FP inh = blocks human PAF acetylhydrolase 1b catalytic subunit 2; P68402; recombinant PAFAH1B2, FP-rhodamine activity probe, fluorescence polarization; inhibition, % at 3.39 µM; hit rate 1.2% among 340,000; AID 492953;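 active = inhibition above the mean of all tested compounds plus 3 SD, cut at about 24% in these data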
PAFAH2 confirm = PAFAH2 (human) inhibition, confirmed; shares compounds with PAFAH2 inh; recombinant PAFAH2, FP-rhodamine activity probe, fluorescence polarization; inhibition, % at 3.39 µM; hit rate 65% among 2,300; AID 493030;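 active = mean inhibition over three repeats above a set limit taken from the earlier primary screen, cut at about 30% in these data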;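 note: inhibitor blocks binding of rhodamine activity probe so polarization falls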
Of the large screens only hits and unclear results are named; the others gave an inactive call (follow-up assays come after a bar, where shown).

CC(/C=N/NC(=O)c1ccc(Cn2cc([N+](=O)[O-])cn2)o1)=C\c1ccccc1	none
CC(OC(=O)c1ccccc1)C(=O)NCc1ccco1 (stereo unspecified)	none (no result: Fam108B inh, PME-1 inh)
CC(=O)N1c2ccc(S(=O)(=O)N3CCC(C(=O)Nc4ncccc4C)CC3)cc2CC1C (stereo unspecified)	none
O=C(Nc1ccc(S(=O)(=O)N2CCCCC2)cc1)c1ccc(Cl)nc1	none (no result: Fam108B inh, PME-1 inh)
O=c1c2ccccc2nc2n1CC/C2=C/N1CCN(c2cccc(C(F)(F)F)c2)CC1	PAFAH2 inh 32.6 | PAFAH2 confirm inactive
O=C(COC(=O)c1cccc(S(=O)(=O)N2CCOCC2)c1)Nc1ncc(Cl)cc1Cl	PAFAH2 inh 35 (no result: Fam108B inh) | PAFAH2 confirm inactive
Cc1ccc(C(=O)N(CCc2ccccc2)Cc2ccccc2)cc1S(=O)(=O)N1CCOCC1	none (no result: Fam108B inh, pPAFAH FP inh, PME-1 inh)
Cc1ccc(OCCNC(=O)c2cc(C3CC3)nc3c2cnn3C(C)C)cc1	none (no result: Fam108B inh)
CCSc1nnc(NC(=O)CSc2c(Cl)cccc2Cl)s1	PAFAH2 inh 50.5 | PAFAH2 confirm 41.6
COc1cc(C(=O)OCC(=O)Nc2cc(C)on2)c([N+](=O)[O-])cc1OC	PAFAH2 inh 37 | PAFAH2 confirm inactive
O=C(CCNC(=O)c1ccc(Cl)cc1)Nc1cccc(S(=O)(=O)N2CCCCC2)c1	none (no result: Fam108B inh)
OC1CCCC1NCc1ccnc2cc(Cl)ccc12 (stereo unspecified)	none (no result: Fam108B inh, pPAFAH FP inh, PME-1 inh)
CCCCOC(=O)c1ccc(NC(=O)COC(=O)c2ccc3ncsc3c2)cc1	PAFAH2 inh 61.1 (no result: Fam108B inh) | PAFAH2 confirm 63.4
N#CCCn1cc(C(=O)Nc2cccc(C(=O)O)c2)c(-c2ccc(Cl)cc2)n1	none
c1ccc(Nc2nc(NCC3CCCO3)c3ccccc3n2)cc1 (stereo unspecified)	none
O=C(COC(=O)/C=C/c1ccccc1)NCc1ccccc1Cl	PAFAH2 inh 71 | PAFAH2 confirm 70
COc1cccc(Nc2nc(-c3ccc(O)cc3)cs2)c1	none
CC(C)(C)c1ccc(C(CC(=O)O)NC(=O)Cc2ccc(F)cc2)cc1 (stereo unspecified)	none (no result: PAFAH2 inh, PAFAH1B3 inh, PAFAH1B2 FP inh)
O=C(O)c1ccccc1NSc1ccccc1[N+](=O)[O-]	PAFAH2 inh 37 | PAFAH2 confirm inactive
CC(C)(C)OC(=O)n1cc(/C=N/NC(=O)c2ccco2)c2ccccc21	none
O=C(COC(=O)/C=C/c1ccco1)NCc1ccc(Cl)cc1Cl	PAFAH2 inh 77 (no result: Fam108B inh, PME-1 inh) | PAFAH2 confirm 63
CC(NC(=O)COC(=O)/C=C/c1ccco1)c1ccccc1 (stereo unspecified)	PAFAH2 inh 49 | PAFAH2 confirm 38
CC(C)(C)c1ccc(C(=O)OCC(=O)NC2CC2)cc1	PAFAH2 inh 73.4 (no result: Fam108B inh, pPAFAH FP inh, PME-1 inh) | PAFAH2 confirm 65.8
Cc1ccc(C(=O)OCC(=O)c2ccc(Cl)s2)s1	PAFAH2 inh 74 | PAFAH2 confirm 66
Cc1ccc(-n2nc(C(=O)c3ccccc3)n3c(=O)c(Cc4ccccc4)nnc23)cc1	none
Cc1ccccc1-n1c(SCC(=O)c2cc(C)n(C)c2C)nnc1-c1cccnc1	none
Cc1ccc(NC(=O)C(C)N2C(=O)c3ccccc3C2=O)c(C)c1 (stereo unspecified)	none
COc1cccc2[nH]c3c(N4CCCCC4)ncnc3c12	none
O=C(COC(=O)c1ccccc1C(=O)c1ccccc1)NCc1ccc(F)cc1	PAFAH2 inh 43 | PAFAH2 confirm 36
CSCC[C@H](NS(=O)(=O)c1ccc(C)cc1)C(=O)N1CCC(C(=O)N[C@H](C(=O)O)c2ccccc2)CC1	none
Cc1ccc(NC(=O)Cc2nc(CN(C)CC(=O)Nc3ccc(C)cc3)cs2)cc1	PAFAH2 inh 31 (no result: Fam108B inh) | PAFAH2 confirm inactive
Cc1cc(C)cc(NC(=O)COC(=O)c2cccc(S(=O)(=O)N3CCCCC3)c2)c1	PAFAH2 inh 65.3 (no result: Fam108B inh) | PAFAH2 confirm 51.6
COc1cccc(C(=O)OCn2nnc3ccccc3c2=O)c1	PAFAH2 inh 37 | PAFAH2 confirm inactive
O=C(COC(=O)CCCN1C(=O)c2cccc3cccc(c23)C1=O)Nc1ccc(Cl)cc1	PAFAH2 inh 48, PME-1 inh 30 | PAFAH2 confirm inactive
O=C(OCc1nnc(-c2ccc(Br)cc2)o1)c1ccco1	PAFAH2 inh 53.9 | PAFAH2 confirm 42.1
Cc1c(Cl)cnc(NC(=O)COC(=O)/C=C/c2ccco2)c1Cl	PAFAH2 inh 34 (no result: Fam108B inh, pPAFAH FP inh, PME-1 inh) | PAFAH2 confirm inactive
C[C@@H]1COC(=O)[C@H](Cc2ccc(F)cc2)CC/C=C/C[C@@H](CC(=O)N[C@@H](CO)Cc2ccccc2)C(=O)N1	none (no result: Fam108B inh, PME-1 inh)
S=C(Nc1ccc(Cl)c(Cl)c1)NC1CCCCC1	none
O=C1CC(C(=O)O)(c2ccccc2)c2cccc(F)c21 (stereo unspecified)	none
O=C(COC(=O)c1cccc(OC(F)F)c1)NC1CCCC1	PAFAH2 inh 52 | PAFAH2 confirm 40
CC1CCCC(NC(=O)COC(=O)/C=C/c2ccc(F)cc2)C1C (stereo unspecified)	PAFAH2 inh 65 (no result: Fam108B inh, PME-1 inh) | PAFAH2 confirm 69
COc1cc(C)c2c(c1C=O)Oc1c(c(C)c(O)c3c1C(O)OC3=O)OC2=O (stereo unspecified)	PAFAH2 inh 49 | PAFAH2 confirm inactive
COC(=O)c1[nH]c(C)c(/C(O)=C2\C(=O)C(=O)N(CCN3CCOCC3)C2c2ccc(C)o2)c1C (stereo unspecified)	none
Cc1cccc2nnc(-c3ccccc3)n12	none (no result: Fam108B inh, pPAFAH FP inh, PME-1 inh)
O=C(COC(=O)c1ccc(Br)cc1)NCc1ccccc1	PAFAH2 inh 31 | PAFAH2 confirm inactive
CC1Cc2ccccc2N1C(=O)COC(=O)/C=C/c1cccc(F)c1 (stereo unspecified)	none (no result: Fam108B inh)
COc1ccc(/C=C/C(=O)OCC(=O)Nc2ncc(Cl)cc2Cl)cc1	PAFAH2 inh 37.2 (no result: Fam108B inh, PME-1 inh) | PAFAH2 confirm 43.4
COc1ccc(C(=O)OCC(=O)Nc2cc(C)on2)c(OC)c1OC	PAFAH2 inh 68 | PAFAH2 confirm 65
O=C(COC(=O)c1ccc(OC(F)F)cc1)Nc1cccc(S(=O)(=O)NC2=NCCC2)c1	PAFAH2 inh 31 (no result: Fam108B inh) | PAFAH2 confirm inactive
CC(=O)c1ccccc1NC(=O)c1ccc(OCc2c(C)noc2C)cc1	none (no result: Fam108B inh, PME-1 inh)
Cc1ccc(NC(=O)C2CC(O)CN2C(=O)OCc2ccccc2)c(C)c1 (stereo unspecified)	none
O=C(COC(=O)/C=C/c1cccc(F)c1)NC1CCCC1	PAFAH2 inh 73.4 (no result: Fam108B inh) | PAFAH2 confirm 67.4
O=C1NC(=O)c2cc([N+](=O)[O-])cc3cccc1c23	none (no result: Fam108B inh, pPAFAH FP inh, PME-1 inh)
C=CCS/C(N)=N\N=C\c1c(O)ccc2ccccc12	none
CSc1ccccc1NC(=O)COC(=O)/C=C/c1ccco1	PAFAH2 inh 63 (no result: Fam108B inh, PME-1 inh) | PAFAH2 confirm 44
CCOCCCNC(=O)NC12CC3CC(CC(C3)C1)C2	none
COc1ccccc1/C=C/C(=O)OCC(=O)Nc1ccc2c(c1)OCO2	PAFAH2 inh 79 (no result: Fam108B inh, PME-1 inh) | PAFAH2 confirm 85
CC(C)(C)NC(=O)COC(=O)c1ccccc1C(=O)c1ccccc1	PAFAH2 inh 69 | PAFAH2 confirm 56
CCCOc1ccccc1/C=C(\C#N)C(=O)Nc1cccc(C)n1	PAFAH2 inh 57.6 | PAFAH2 confirm 51.9
COc1ccc(C(=O)OCC(=O)Nc2ccc(Cl)c(C(F)(F)F)c2)c(OC)c1OC	PAFAH2 inh 68 | PAFAH2 confirm 77
Cc1nc2ccc(C(=O)OCc3nnc(-c4ccc(Br)cc4)o3)cc2nc1C	none

Screening results from PubChem.
